Test results taken from PubChem BioAssay (NCI).
Compounds without any hit were thinned out: in the full panel of roughly 83,000, 20% have a hit.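 For each line, cells grew in 96-well plates with the test compound present at a single concentration for 48 hours.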 Unmarked numbers belong to inactive results. Activity calls are given as the source filed them. How the source made its calls: active means growth percent below 10; inactive means the rest.

Experiments:
Assay in all cases: NCI-60 one-dose screen, 48 h (100 = growth as untreated, 0 = no growth, -100 = all killed)
HT29 colon = conditions: 10 µM unless noted
SNB-75 CNS = conditions: 10 µM unless noted
SNB-19 CNS = conditions: 10 µM unless noted
U251 CNS = conditions: 10 µM unless noted
PC-3 prostate = conditions: 10 µM unless noted
SK-MEL-5 melanoma = conditions: 10 µM unless noted
UACC-62 melanoma = conditions: 10 µM unless noted
LOX IMVI melanoma = conditions: 10 µM unless noted
SK-MEL-28 melanoma = conditions: 10 µM
SK-MEL-2 melanoma = conditions: 10 µM unless noted

| Compound | growth (HT29 colon) | growth (SNB-75 CNS) | growth (SNB-19 CNS) [%] | growth (U251 CNS) | growth (PC-3 prostate) | growth (SK-MEL-5 melanoma) | growth (UACC-62 melanoma) | growth (LOX IMVI melanoma) | growth (SK-MEL-28 melanoma) | growth (SK-MEL-2 melanoma) |
| --- | --- | --- | --- | --- | --- | --- | --- | --- | --- | --- |
| CCOC(=O)C1=C(C)N=c2s/c(=C\c3ccccc3O)c(=O)n2C1c1ccc(OC)c2ccccc12 (stereo not given) | -52.2% (active) | -44.2% (active) | 58.1 | -68.6% (active) | 22.9% | -98.1% (active) | -85.4% (active) | -85.6% (active) | -96.2% (active) | -75.5% (active) |
| COc1cc(C(C)n2cc(-c3ccccc3)nn2)ccc1OC1CCCC1 (stereo not given) | 82.4% | 75.5% | 79.2 | 79% | 65.2% | 25.9% | 63.6% | 60.6% | 98.8% | 72.9% |
| COc1cccc2c(=O)c3c(sc12)c(NCCCNCCO)nc1ccccc13 | -43.8% (active) | 17.2% | 63.6 | 14.4% | 45% | 72.6% | 77.4% | 37.2% | 81.9% | 94.1% |
| CC(=Nc1ccccc1)C1=C(O)C(Cc2ccc(F)cc2)NC1=O (stereo not given) | 2.78% (active) | 17.9% | 42.4 | 28.2% | 18.3% | 25.1% | 23.5% | 36.2% | 45.3% | 17.6% |
| COc1cc(C(=O)NN=C2c3ccccc3-c3ccccc32)cc(OC)c1OC | 5.22% (active) | 14.2% | 42.4 | 20.9% | 31% | 7.14% (active) | 44.2% | 28.7% | 46.6% | 6.51% (active) |
| COc1ccc(/C=C2\NC(=O)NC2=O)cc1O | 107% | 105% | 102 | 99.2% | 101% | 102% | 103% | 95.3% | 104% | 115% |
| CCOC(=O)c1cc2c(n1Cc1cc(OC)c(OC)c(OC)c1)-c1oncc1CCC2 | 4.59% (active) | 20.2% | 72.1 | 25.3% | 37% | 8.95% (active) | 25.5% | 27% | 41.1% | 54% |
| CN(O)c1nc(N(C)O)nc(N2CCOCC2)n1 | 23.7% | 29.2% | 32.8 | 31.5% | 58.9% | 34.2% | 29.1% | 25.4% | 61.1% | 62.6% |
| CCOc1ccc(Nc2ccnc3cc(Cl)ccc23)cc1 | 1.61% (active) | 1.25% (active) | 16 | 4.87% (active) | 4.74% (active) | -12.5% (active) | 21.9% | -22.3% (active) | 31.1% | -40.5% (active) |
| O=C(Cc1ccccc1)NC(c1ccc(Cl)cc1)c1c(O)ccc2ccccc12 (stereo not given) | 12.8% | 40% | 20.8 | 1.3% (active) | 3.12% (active) | -49.5% (active) | 5.84% (active) | 10.4% | 36.6% | -3.92% (active) |
| Nc1n[nH]c2ccc([C@@H]3Nc4ccc5[nH]ncc5c4[C@H]4[C@H]5CCC(C5)[C@H]43)cc12 | 2.25% (active) | 11.4% | 33.4 | 20.1% | 25.6% | 16.9% | 40.5% | 14.7% | 57.7% | 29.5% |
| Nc1ccc(-c2nc3cc(Oc4ccc(Oc5ccc6[nH]c(-c7ccc(N)cc7)nc6c5)cc4)ccc3[nH]2)cc1 | 70.2% | 115% | 110 | 96.6% | 115% | 87.5% | 58.8% | 99.2% | 101% | 82.1% |
| O=C1c2cc(Cl)ccc2Oc2cc([N+](=O)[O-])ccc2N1c1ccc(F)cc1F | 79% | 69.8% | 91.9 | 86.6% | 89.4% | 68.7% | 81.2% | 95.4% | 114% | 80.3% |
| Brc1ccc(Nc2nc3ccccc3nc2Nc2ccc(Br)cc2)cc1 | -46.1% (active) | -7.54% (active) | 16.6 | -58.5% (active) | -0.436% (active) | -85.6% (active) | -16.2% (active) | -87% (active) | -44.2% (active) | -58% (active) |
| N#CC(C#N)=Cc1c(-c2ccccc2)[nH]c2ccccc12 | 14.3% | 2.62% (active) | 37.8 | 32.1% | 9.36% (active) | 14.9% | 32.2% | 48.3% | 42.7% | 45.7% |
| O=c1cc(-c2ccccc2)oc2cc(OCc3cn(Cc4ccc(F)cc4)nn3)cc(OCc3cn(Cc4ccc(F)cc4)nn3)c12 | 35.1% | 6.29% (active) | 12.1 | 10.5% | 36% | 17.1% | 30% | 34.8% | 29.9% | 48.8% |
| COc1ccc2sc3c(NCCCN)nc4ccccc4c3c(=O)c2c1 | -47.8% (active) | 48.3% | 69.6 | -58.1% (active) | 48.8% | 84.3% | 61% | -87.2% (active) | 84.8% | 96.2% |
| CCn1c(-c2nonc2Nc2ccc(OC)cc2)nc2ccccc21 | 102% | 91.6% | 111 | 101% | 107% | 104% | 96.2% | 107% | 107% | 105% |
| CCOC(=O)c1sc(-c2ccc(OS(=O)(=O)c3ccccc3[N+](=O)[O-])c(C=O)c2)nc1C | 110% | 73.4% | 76.1 | 43% | 70% | -57.3% (active) | 64% | -6.91% (active) | 79.4% | 86.6% |
| Cc1ccc(S(=O)(=O)c2c(COC(=O)c3cccc(C)c3)c(-c3ccccc3)nn2C)cc1 | -44.5% (active) | 107% | 24.6 | -32.4% (active) | 48.5% | 77.6% | 88.7% | -22.8% (active) | -68.4% (active) | 27.2% |
| O=c1oc2ccc(Cl)cc2c(=O)n1-c1ccc(I)cc1F | 33.6% | -28.4% (active) | 18.6 | -1.68% (active) | 1.89% (active) | -81.5% (active) | -28.8% (active) | 0.538% (active) | 0.51% (active) | -24.3% (active) |
| COc1ccc(/C=C/C(=O)c2c(C)nc3ccccc3c2/C=C/c2ccccc2)c(OC)c1 | 62.9% | 81.5% | 92.9 | 90% | 75.9% | 85.7% | 62.1% | 83.8% | 108% | 95.9% |
| Cc1ccc(OCCCCCCNCCO)c(C)c1 | 22.4% | 31.1% | 14.5 | 3.86% (active) | 16% | -58.3% (active) | -42% (active) | -1.77% (active) | 15.5% | 2.48% (active) |
| COc1ccc(/C=C2/SC(=O)N(CC(=O)N3CCN(c4cc5c(cc4F)c(=O)c(C(=O)O)cn5C4CC4)CC3)C2=O)cc1 | 99.2% | 86.4% | 101 | 101% | 104% | 101% | 97.3% | 93.9% | 107% | 108% |
| O=C(c1nc2ccccc2[nH]1)C1C(c2ccc([N+](=O)[O-])cc2)C2CC3CCCCC3N2[C@@]12C(=O)Nc1cc(Cl)ccc12 (stereo not given in full) | 18.5% | 27.4% | 27.5 | 25.5% | 22.3% | -57.1% (active) | 20.5% | 25.1% | 44.9% | 48.3% |
| O=c1oc2ccc(Cl)cc2c(=O)n1-c1ccc(Cl)cc1F | 7.06% (active) | -25.3% (active) | 18.4 | -4.3% (active) | 2.03% (active) | -87% (active) | -10.7% (active) | 3.62% (active) | 0.566% (active) | -31% (active) |
| O=c1c2cc(F)ccc2sc2c(Nc3ccncc3)nc3ccccc3c12 | -58.1% (active) | 56.5% | 25.5 | -33% (active) | -10.7% (active) | 75% | 66.7% | -66.7% (active) | 87.7% | 99.5% |
